Source: PubChem BioAssay
Records with an inconclusive call do not appear. The source made the active and inactive calls. Rule as the data show it, unless noted: active = inhibition above about 30%; inactive = the rest.

Columns and labels:
[1] = Her2 expression decrease, cell viability multiplex – SKBR3 breast tumor cells, AlphaScreen, ATP viability, primary screen (AID 461;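 active = Her2 level under about 52% in both replicate screens, with viability over 70% of control, limit read from the data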;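 as to Her2 level: lower value means less Her2 protein in the cells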;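 as to viability: percent of carrier control wells set as 100% viability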); conditions: SKBR3 Her2 protein level, 18-24 h, measured here: SKBR3 viability, ATP luminescence, at 10 µM
[2] = biological target: Receptor tyrosine-protein kinase erbB-2 (Homo sapiens) (UniProt P04626); assay: as above; conditions: 18-24 h, at 10 µM, stronger effect = lower value
Receptor tyrosine-protein kinase erbB-2 (Homo sapiens), sequence (P04626 whole entry, looked up): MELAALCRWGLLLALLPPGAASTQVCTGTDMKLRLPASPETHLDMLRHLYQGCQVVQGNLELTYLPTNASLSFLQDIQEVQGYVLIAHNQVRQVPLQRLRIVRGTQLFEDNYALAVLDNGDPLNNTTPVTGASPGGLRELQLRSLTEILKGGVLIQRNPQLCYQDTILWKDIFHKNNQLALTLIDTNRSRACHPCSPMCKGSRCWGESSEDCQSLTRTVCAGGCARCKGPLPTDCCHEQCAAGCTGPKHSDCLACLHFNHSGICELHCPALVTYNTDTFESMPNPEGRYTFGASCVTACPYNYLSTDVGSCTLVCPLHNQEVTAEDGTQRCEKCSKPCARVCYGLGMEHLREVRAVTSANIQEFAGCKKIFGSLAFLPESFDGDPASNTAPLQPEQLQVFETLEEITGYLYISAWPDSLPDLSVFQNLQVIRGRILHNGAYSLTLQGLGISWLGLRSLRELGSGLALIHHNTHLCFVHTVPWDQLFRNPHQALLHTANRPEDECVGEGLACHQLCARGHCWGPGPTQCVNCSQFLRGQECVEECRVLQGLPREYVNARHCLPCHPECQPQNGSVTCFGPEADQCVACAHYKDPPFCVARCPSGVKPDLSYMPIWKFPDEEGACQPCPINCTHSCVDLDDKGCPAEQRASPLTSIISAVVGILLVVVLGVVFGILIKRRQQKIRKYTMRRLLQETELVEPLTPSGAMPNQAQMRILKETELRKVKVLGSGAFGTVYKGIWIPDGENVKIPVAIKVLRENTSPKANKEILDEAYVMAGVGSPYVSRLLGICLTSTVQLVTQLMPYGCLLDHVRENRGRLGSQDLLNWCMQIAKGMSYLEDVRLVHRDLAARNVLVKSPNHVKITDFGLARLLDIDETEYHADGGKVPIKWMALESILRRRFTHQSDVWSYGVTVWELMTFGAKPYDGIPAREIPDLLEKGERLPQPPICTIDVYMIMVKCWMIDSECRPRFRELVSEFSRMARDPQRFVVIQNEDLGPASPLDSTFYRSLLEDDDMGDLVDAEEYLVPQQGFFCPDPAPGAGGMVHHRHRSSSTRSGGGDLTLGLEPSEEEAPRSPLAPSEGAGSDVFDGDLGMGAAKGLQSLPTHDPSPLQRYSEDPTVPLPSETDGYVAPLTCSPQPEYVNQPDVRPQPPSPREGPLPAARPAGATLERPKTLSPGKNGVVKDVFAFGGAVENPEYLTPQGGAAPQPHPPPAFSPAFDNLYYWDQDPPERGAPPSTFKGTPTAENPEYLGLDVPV

[3] = reduced viability of SK-BR-3 breast cancer cells – cell-based, 24 h, human, pilot screen (AID 572;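 active = viability at or below 10% of carrier control in both of two separate runs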;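 also: compound exposure lasted between 18 and 24 h rather than exactly 24 h; 100% = carrier-treated control wells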); conditions: SK-BR-3 viability, CellTiter-Glo luminescence, at 10 µM, stronger effect = lower value
[4] = HUVEC growth inhibition – cell-based, human, primary screen (AID 575;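 active = viability at or below 30% in both replicate assays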;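 also: 100% = median of untreated cell wells with 0.1% DMSO on each plate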); conditions: HUVEC proliferation, CellTiter-Glo luminescence, 72 h; at 10 µM; stronger effect = lower value
[5] = H69AR cell proliferation blockers – human, duplicate replicates, primary screen (AID 580;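 active = viability at or under a set limit in both replicates, limit being median viability minus 3 SD, cut at about 48% in these data, passing the limit was not always enough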;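 also: 100% = mean luminescence of untreated wells and 0% = no signal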); conditions: H69AR lung tumor cells viability, ATP luminescence, 72 h; at 10 µM; stronger effect = lower value
[6] = MRP1 drug-resistance reversers in H69AR cells – cell-based, doxorubicin co-treatment, pilot screen (AID 601;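 active = viability loss from added drug above about 55%, and viability with drug at most 40%, in both replicates, limit read from the data, passing the limit was not always enough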); conditions: CellTiter-Glo, 72 h, at 10 µM; for differential viability (reversal): stronger effect = higher value
[7] = yeast transport mutant growth inhibition pilot in 384-well plates, post-Golgi transport modulator project (AID 636; in the data active = inhibition above about 31%); conditions: absorbance 615 nm, about 18 h, stronger effect = higher value
[8] = growth suppression of yeast trafficking mutant, preliminary HTS, modulators of trafficking downstream of Golgi apparatus project, 1536-format plate, OD 615 nm (AID 637); conditions: yeast transport mutant growth, absorbance 615 nm, 18 h; stronger effect = higher value
[9] = S. cerevisiae growth inhibition in permissive medium (OD615), pilot counter-assay for S. cerevisiae lifespan shortening project, permissive growth control (AID 705;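 active = growth inhibition above 25% in both replicates, a cutoff set 3 SD above the mean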); conditions: OD615, 24 h, at 10 µM, stronger effect = higher value
[10] = S. cerevisiae growth inhibition in restrictive medium, OD615, pilot screen, restrictive growth control, yeast lifespan reduction project (AID 706;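 active = growth inhibition above a set limit, 3 SD over mean compound inhibition, in both replicates, cut at about 43% in these data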;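 also: modified DeaD lifespan yeast strain shifted to restrictive glucose medium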); conditions: OD615, 48 h, at 10 µM, stronger effect = higher value
[11] = doxorubicin toxicity protection in MRP-1 cells – H69AR cells, CellTiter-Glo, duplicate, MRP-1 activator project, pilot screen (AID 807;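 active = viability increase at or above a cutoff of the median across tested compounds plus 3 SD, cut at about 8.5% in these data, passing the limit was not always enough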;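 also: compound pretreatment 18-22 h then 72 h combined with doxorubicin; 0% = doxorubicin alone and 100% = vehicle without doxorubicin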); conditions: H69AR viability with doxorubicin, CellTiter-Glo luminescence; at 10 µM; stronger effect = higher value
[12] = viability of HCT116 without oncogenic beta-catenin – human colon tumor cells, pilot screen (AID 823;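 active = cell viability at or below a set limit in both duplicate runs, the limit being the all-compound median minus 4 SD, cut at about 23% in these data, passing the limit was not always enough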;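 also: 0% = wells killed by 20 µM Hyamine and 100% = untreated DMSO cell wells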); conditions: HCT116 beta-catenin knockout viability, CellTiter-Glo, 60 h; at 10 µM; stronger effect = lower value
[13] = viability of PTEN-null HCT116 cells – cell-based, HCT116 clonal line, CellTiter-Glo, pilot screen (AID 824;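 active = viability at or below 27.92% in each of two runs, the all-compound median minus 4 SD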;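 also: 0% = 20 µM Hyamine control and 100% = vehicle cell control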); conditions: HCT116 PTEN-deleted viability, 60 h, at 10 µM, stronger effect = lower value
[14] = RAM pathway blockade in budding yeast – dse1pr::URA3 reporter, 5-FOA selection, pilot screen (AID 869;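 active = inhibition over a set limit, the all-compound mean plus 3 SD, in both replicate runs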;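 also: 0% = DMSO wells with no growth and 100% = 10 µM 1-NA-PP1 with full growth; RAM network block rescues cells from 5-FOA so hits raise OD615 growth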); conditions: S. cerevisiae dse1pr::URA3 5-FOA growth, OD615, 2 d; at 10 µM; stronger effect = higher value; strain carries analog-sensitive mutant Cbk1 kinase
[15] = RAM signaling pathway blockade in yeast – S. cerevisiae, Pdr1DBD-CYC8 efflux-inhibited sensitized strain, primary screen (AID 1298;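 active = RAM network inhibition above 8.4% in each of two replicates, 3 SD over the compound average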;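 also: 0% = DMSO untreated cells without growth and 100% = 10 µM 1-NA-PP1 full growth; higher means more yeast growth rescued from 5-FOA killing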); conditions: S. cerevisiae cbk1-as DSE1-URA3 strain, 5-FOA growth OD615, 2 d; at 50 µM; stronger effect = higher value
[16] = H69AR cells + 2 uM doxorubicin, measured here: viability with 2 uM doxorubicin, stronger effect = lower value
[17] = H69AR cells, compound alone cytotoxicity

SMILES	viability [1] [%]	Her2 level [2]	viability [3]	viability [4]	viability [5]	differential viability (reversal) ([6]; H69AR cells + 2 uM doxorubicin)	viability [6, 16] [%]	viability [6, 17] [%]	inhibition [7]	inhibition [8]	growth inhibition [9]	growth inhibition [10]	viability increase [11]	viability [12]	viability [13]	inhibition [14]	RAM network inhibition [15]
Cc1nnc(SCCn2c(N3CCC(Cc4ccccc4)CC3)nc3c2c(=O)[nH]c(=O)n3C)s1	82.5	93.5% (inactive)	82.5% (inactive)	78.1% (inactive)	79.4% (inactive)	8.24% (inactive)	71.1	79.4	-5.21% (inactive)	-5.56% (inactive)	-2.44% (inactive)	5.62% (inactive)	-4.95% (inactive)	78.6% (inactive)	75.7% (inactive)	3.93% (inactive)	5.98% (inactive)
CCOC(=O)c1ccc(NC(=O)CC2SC(=NC)N(C)C2=O)cc1 (stereo not given)	107	88.5% (inactive)	107% (inactive)	110% (inactive)	105% (inactive)	16.6% (inactive)	88.7	105	-3.03% (inactive)	-1.9% (inactive)	6.34% (inactive)	11.4% (inactive)	-0.46% (inactive)	101% (inactive)	97.8% (inactive)	2.03% (inactive)	2.16% (inactive)
CCOC(=O)N1CCN(C(=O)c2ccc(CS(=O)(=O)c3c(Cl)cccc3Cl)o2)CC1	114	128% (inactive)	114% (inactive)	107% (inactive)	96.5% (inactive)	-4.92% (inactive)	101	96.5	-3.07% (inactive)	-3.33% (inactive)	-9.35% (inactive)	-14% (inactive)	-2.77% (inactive)	107% (inactive)	100% (inactive)	0.365% (inactive)	1.21% (inactive)
COc1ccccc1Oc1ccc(S(=O)(=O)N2CCOCC2)cc1S(=O)(=O)N1CCOCC1	86.5	121% (inactive)	86.5% (inactive)	101% (inactive)	83.6% (inactive)	-4.58% (inactive)	88.1	83.6	-0.77% (inactive)	-6.67% (inactive)	-16.4% (inactive)	-21.3% (inactive)	-0.17% (inactive)	93.6% (inactive)	98.3% (inactive)	2.41% (inactive)	4.3% (inactive)
C=C(C)c1cccc(C(C)(C)NC(=O)NCC2CCCO2)c1 (stereo not given)	94	98% (inactive)	94% (inactive)	79.9% (inactive)	93.7% (inactive)	7.16% (inactive)	86.5	93.7	0.77% (inactive)	-8.5% (inactive)	-6.62% (inactive)	-9.92% (inactive)	-0.54% (inactive)	94.7% (inactive)	96.2% (inactive)	1.77% (inactive)	1.07% (inactive)
Oc1c(C(c2ccccc2)N2CCc3ccccc3C2)sc2ncnn12 (stereo not given)	87.5	82.5% (inactive)	87.5% (inactive)	74.4% (inactive)	85% (inactive)	-0.02% (inactive)	85.1	85	-2.69% (inactive)	-2% (inactive)	7.92% (inactive)	8.2% (inactive)	3.99% (inactive)	97.1% (inactive)	93.3% (inactive)	1.78% (inactive)	4.48% (inactive)
CCn1cc(C(=O)NCCCOC)c(=O)c2cc(S(=O)(=O)N(C)C)ccc21	92	106% (inactive)	92% (inactive)	89.3% (inactive)	87.6% (inactive)	-23.8% (inactive)	111	87.6	-1.73% (inactive)	-5.33% (inactive)	-8.04% (inactive)	-9.63% (inactive)	-2.52% (inactive)	97.6% (inactive)	94.2% (inactive)	0.395% (inactive)	0.52% (inactive)
CCOC(=O)c1sc(NC(=O)c2noc3c2CCCC3)c(C(=O)OCC)c1C	69.5	83% (inactive)	69.5% (inactive)	85% (inactive)	67.8% (inactive)	-13.2% (inactive)	81	67.8	1.41% (inactive)	-4.17% (inactive)	-0.315% (inactive)	-5.25% (inactive)	-3.88% (inactive)	55.2% (inactive)	55.8% (inactive)	0.47% (inactive)	2.96% (inactive)
CC1Cc2nc(SCC(N)=O)n(Cc3ccccc3)c(=O)c2S1 (stereo not given)	88.5	100% (inactive)	88.5% (inactive)	93.7% (inactive)	88.3% (inactive)	8.68% (inactive)	79.6	88.3	-3.6% (inactive)	-4.67% (inactive)	-18.9% (inactive)	-26.3% (inactive)	-1.84% (inactive)	95.3% (inactive)	90.9% (inactive)	1.32% (inactive)	1.84% (inactive)
COc1cccc(C2CC(c3ccc(C)cc3)Nc3nc(N)nn32)c1 (stereo not given)	88	98.5% (inactive)	88% (inactive)	99.2% (inactive)	97.9% (inactive)	4.01% (inactive)	93.9	97.9	-0.4% (inactive)	-5.9% (inactive)	-2.17% (inactive)	2.23% (inactive)	0.54% (inactive)	98.6% (inactive)	95.5% (inactive)	0.515% (inactive)	-0.56% (inactive)
